# According to PubChem BioAssay AID1851 (National Center for Advancing Translational Sciences (NCATS), 2009):
# Several values for one entry are separate records, joined by “and”; a condition that tells them apart may be missing. Identical values can stand only once. Among all 16,000 compounds or so, about 4,000 (25%) were called active. About 26% were inconclusive and are not listed. Only a sample is shown. A number with no mark means an inactive call. The call rests on the fitted dose curve; in most records, active means well fitted curve in the direction sought with a large enough effect; inconclusive means small, poorly fitted or top-dose-only effect, or effect the other way; inactive means no such curve, though single readings can be large or run the other way.
# Target: Cytochrome P450 2C9 (Homo sapiens) (UniProt P11712)
# Sequence (P11712 whole entry, looked up): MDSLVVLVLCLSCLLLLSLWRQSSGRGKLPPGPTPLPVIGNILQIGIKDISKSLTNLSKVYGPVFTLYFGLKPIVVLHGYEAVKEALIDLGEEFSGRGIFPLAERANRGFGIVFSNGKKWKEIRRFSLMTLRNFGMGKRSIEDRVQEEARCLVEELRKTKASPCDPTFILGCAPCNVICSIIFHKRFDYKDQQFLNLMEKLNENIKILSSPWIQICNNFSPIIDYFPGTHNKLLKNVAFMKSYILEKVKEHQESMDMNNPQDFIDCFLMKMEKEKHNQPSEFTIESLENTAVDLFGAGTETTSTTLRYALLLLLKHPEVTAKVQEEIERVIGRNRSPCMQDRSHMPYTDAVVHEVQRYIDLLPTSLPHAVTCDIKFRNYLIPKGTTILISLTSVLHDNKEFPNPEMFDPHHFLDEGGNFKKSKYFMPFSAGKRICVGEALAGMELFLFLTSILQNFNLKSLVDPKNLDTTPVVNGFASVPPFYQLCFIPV
# Assay: Cytochrome panel assay with activity outcomes
# Settings: recombinant CYP, pro-luciferin dealkylation, luminescence, p450-cyp2c9; series mostly up to 57.1 µM; activity, negative = inhibition: at the top concentration
# On the % scale 0 is the no-effect control and ±100 the full control effect.
SMILES,"activity, negative = inhibition",AC50
COc1ccccc1-c1cncnc1NCc1cccc(C)c1,-10.6% [at 2.29 µM],
Cc1noc(NC(=O)Nc2ccccc2F)c1C#N,-5.47% [at 11.4 µM],
CC1CCC2(CC1)N=C(N)Nc1nc3ccccc3n12 (stereo not drawn),-29.6%,
Cc1ccc(C2C3=C(CCCC3=O)Nc3nc(SCC(=O)NCc4ccco4)[nH]c(=O)c32)cc1 (stereo not drawn),,5.01 µM (active)
CC(C)=CCC/C(C)=C/CO/N=C1/C[C@@H](O)[C@@H](O)[C@@H]2[C@H]3C(=O)N(c4ccc(F)cc4F)C(=O)[C@@H]3CC[C@@H]12,-4.09% [at 11.4 µM],
Cc1ccc(S(=O)(=O)N2CCC(C(=O)O)(c3ccccc3)CC2)cc1,-9.94% [at 11.4 µM],
Cc1cc(N2CCN(C)CC2)nc2ccc(NC(=O)CCC(=O)NCc3ccco3)cc12,14.6%,
Cc1ccc(C2=NN(S(C)(=O)=O)C(c3cccs3)C2)cc1 (stereo not drawn),,11.2 µM (active)
Cc1cc(C(=O)CSc2nnc(N)s2)c(C)n1CCc1ccc(F)cc1,,1.12 µM (active)
CCNc1ncc2nc(-c3ccccc3)c(=O)n(C3CC3)c2n1,-20.9%,
Cc1nc2ccccc2n1CC(=O)N/N=C\C=C\c1ccccc1,,7.08 µM (active)
CCc1nnc(NC(=O)c2cc(-c3ccccc3)nn2-c2ccccc2)s1,,8.91 µM (active)
COc1ccc(Cn2nnnc2C(c2ccccc2Cl)N2CCC(C(N)=O)CC2)cc1 (stereo not drawn),,15.8 µM (active)
Cc1cc(C2C(C#N)=C(N)OC3=C2C(=O)CC(C)(C)C3)c(C)s1 (stereo not drawn),,7.08 µM (active)
CC(CP(=O)(O)O)NC(=O)Cc1ccccc1 (stereo not drawn),-17.6%,
c1nc(NCCN2CCOCC2)c2cc(-c3ccc4c(c3)OCO4)ccc2n1,6.81% [at 2.29 µM],
CSCC[C@H](NC(=O)CC(C)(C)C)c1nc2ccccc2[nH]1,,14.1 µM (active)
COc1ccc(NC(=O)c2cc3n(n2)C(C(F)(F)F)CC(c2ccc4c(c2)OCO4)N3)cc1OC (stereo not drawn),-12.5%,
CC(=O)N(C)c1nnc(-c2cnccn2)s1,25.9%,
N#CC(C#N)=NNc1ccc2cn[nH]c2c1,,2.51 µM (active)
COCn1c2ccccc2c2nnc(C(C)=O)nc21,13.8% [at 11.4 µM] and -8.55% [at 11.4 µM],
COc1cccc(Cn2c(=O)cnc3cnc(N(C)C)nc32)c1,,12.6 µM (active)

SMILES,"activity, negative = inhibition",AC50
O=C(N/N=C/c1ccc(F)cc1)c1ccc(Br)cc1,-7.63%,
N[C@@H](CCCP(=O)(O)O)C(=O)O,-6.04%,
COc1ccc(-c2nc3cnc(N4CCN(C)CC4)nc3n(CCC#N)c2=O)cc1,1.14%,
N[C@@H](Cc1cc(CP(=O)(O)O)cc(-c2ccccc2Cl)c1)C(=O)O,-7.75%,
Cc1nc(SCC(=O)c2cc3ccccc3oc2=O)c(C#N)c(C)c1C(=O)Nc1ccccc1,,0.794 µM (active)
COCCCNCC(=O)c1c(N)n(Cc2ccccc2)c(=O)n(C)c1=O,-17.7%,
CS(=O)(=O)Nc1cccc(-c2ccc3ncnc(Nc4ccc(F)cc4)c3c2)c1,-7.12% [at 2.29 µM],
CCOC(=O)c1cn(-c2nc(-c3ccc(Cl)cc3)cs2)c2c(F)c(N3CC(C)OC(C)C3)c(F)cc2c1=O (stereo not drawn),,inactive
O=S(=O)(c1cccc(C(F)(F)F)c1)N1CCC(c2cc(-c3cccc4ccccc34)n[nH]2)CC1,-13.6%,
O=S(=O)(c1ccccc1)N1CCCC1c1nc2ccccc2s1 (stereo not drawn),,12.6 µM (active)
O=C1C(Cc2ccccc2)C(c2ccccc2)N1c1ccccc1 (stereo not drawn),,7.08 µM (active)
O=S(=O)(c1ccccc1)c1cnc(-c2cccnc2)nc1-c1ccc(Cl)cc1Cl,,10 µM (active)
O=C(O)c1ccc(S(=O)(=O)N=Nc2c(O)[nH]c3ccccc23)cc1,3.79% [at 11.4 µM],
CN(Cc1ccco1)c1ncnc2ccc(-c3ccccc3C#N)cc12,-18.9% [at 2.29 µM],
O=C(Nc1ccc(Cl)c(Cl)c1)N1CCC(N2CCCCC2)CC1,-11.4%,
COc1cc(N)c(Cl)cc1C(=O)OCCCN1CCCCC1,20.3%,
COc1ccccc1OCCOc1ccc(/C=C2/C(=N)N3OC(C)=CC3=NC2=O)cc1OC,-12.8%,
CCNc1ncc2nc(-c3cccs3)c(=O)n(C[C@H]3CCCO3)c2n1,-6.53%,
C[C@@H](C[C@H](N)C(=O)O)C(=O)O,0.375% [at 11.4 µM],
c1ccc(-c2nnc(SCc3nc4ccccc4[nH]3)n2Cc2ccco2)cc1,,6.31 µM (active)
CCN1CNC(=S)N(c2cc(C)ccc2C)C1,0.18%,
c1ccc(-c2ccc(C3=Nn4c(Cn5nnc6ccccc65)nnc4SC3)cc2)cc1,,12.6 µM (active)

SMILES,"activity, negative = inhibition",AC50
FC(F)(F)c1cc(-c2ccco2)nc(NCCc2ccccc2)n1,,1.41 µM (active)
C[C@@H]1C[C@H](OC(=O)[C@@H](O)c2ccccc2)CC(C)(C)N1C,14.4% [at 25.6 µM],
Cc1ccccc1C(C(=O)NCc1ccccc1)N(Cc1ccco1)C(=O)c1ccccn1 (stereo not drawn),,10 µM (active)
N#C/C(=C\c1ccc(O)c(O)c1)C(=O)OCCc1cccs1,,15.8 µM (active)
O=C(NCCCN1CCN(Cc2ccccc2)CC1)C1CCN(S(=O)(=O)N2CCCC2)CC1,-14.5%,
CS(=O)(=O)N1CCC2(CCCN(C(c3ccccc3)c3ccccc3)C2)CC1,,12.6 µM (active)
N#CCCSC(=S)[C@H]1CCCC1=N,-3.69% [at 11.4 µM],
CCOc1ccc(OCc2ccc(C(=O)N3CCc4ccccc4C3)o2)cc1,,5.01 µM (active)
Nc1ncnc2c([C@@H]3O[C@@H](CO)[C@H](O)[C@@H]3O)nsc12,-6.07% [at 11.4 µM],
Cc1ccc(S(=O)(=O)N[C@H](C(=O)O)C(C)C)cc1,-4.41% [at 11.4 µM],
CC[C@@H](c1ccccc1)n1c(=O)n2n(c1=O)[C@H]1[C@H](O)[C@H]3O[C@@H]3/C(=N/OCc3ccccc3)[C@@H]1CC2,-21.9% [at 11.4 µM],
Cc1ccc(S(=O)(=O)N[C@H]2COC(=O)C/C=C\[C@@H](C)[C@H](NS(=O)(=O)c3ccc(C)cc3)COC(=O)C/C=C\[C@H]2C)cc1,0.307% [at 11.4 µM],
COc1c2c(nc3ccccc13)O[C@@H]([C@@](C)(O)CO)C2,-7.31%,
CN(Cc1ccccc1)c1nc(-c2ccc([N+](=O)[O-])cc2)nc2ccccc12,,0.501 µM (active)
C[C@H](CN(C)C)C(=O)c1ccccc1C(=O)O,4.19% [at 11.4 µM],
CCCCn1cnc2c(cnn2-c2ccc(F)cc2)c1=O,,11.2 µM (active)
CCCCCCN1Cc2ccccc2C1,4.38%,
O=C(c1csnn1)N1CCC2(CC1)CCN(c1ncccn1)CC2,6.9%,
CNCC[C@H](Oc1ccccc1C)c1ccccc1,-19.6%,
CCOC(=O)CSc1ncc(OC)c(Sc2ccc(Cl)cc2)n1,,0.891 µM (active)
COC(=O)c1c(NC(=O)c2ccco2)sc2c1CCC2,,2.82 µM (active)
O=C(O)C1(C(=O)O)CCN(S(=O)(=O)c2ccccc2)CC1,-9.03% [at 11.4 µM],

SMILES,"activity, negative = inhibition",AC50
O=C(c1cccc(F)c1)N1CCC2(CCCN(c3cccc(-c4ccccc4)c3)C2)CC1,,12.6 µM (active)
NC1=NC2(CCCCC2)N=C(Nc2ccc(F)cc2F)N1,3.62%,
Cn1c(=O)c(-c2ccc(F)cc2)nc2cnc(N3CCOCC3)nc21,6.99%,
CN(C)c1ncc2nc(-c3ccccc3)c(=O)n(CCc3ccccc3)c2n1,,0.631 µM (active)
COc1ccc(N2CC(C(=O)Nc3cc(C)on3)CC2=O)cc1 (stereo not drawn),,14.1 µM (active)
CC(=O)OCCNC(=O)c1cccnc1,13.2%,
N#C[C@@H](N=Nc1ccccc1C(=O)O)C(N)=O,-3.32% [at 11.4 µM],
O=C(CC(NS(=O)(=O)c1ccc(Cl)cc1)c1ccco1)NCc1ccco1 (stereo not drawn),,10 µM (active)
COc1ccc(CC(=O)Nc2cccc(/C(C)=N/NC(=O)c3cccc([N+](=O)[O-])c3)c2)cc1,,1.58 µM (active)
Clc1ccccc1-c1cc(NCc2ccccc2)ncn1,4.07% [at 2.29 µM],
COc1ccc(S(=O)(=O)N2CCC(N3CCCCC3)CC2)cc1,-24.7%,
Cc1cc(C)c(C#N)c(SCc2cc3c(cc2Cl)OCO3)n1,,3.16 µM (active)
CCOC(=O)CSc1nnc(CNC(=O)c2ccc(OC)cc2)n1C1CCCCC1,-9.65%,
CC1(CC(=O)O)O[C@H]2CCCCC[C@H]2O1 (stereo partly drawn) (tested in a mixture with another compound),1.04% [at 11.4 µM],
CCCn1c(-c2cccs2)nc2nc3ccccc3nc21,,10 µM (active)
C/C(CCN1CCCc2nc(C)c(C)cc21)=N\O[C@@H](C)c1cn([C@H](CO)Cc2ccccc2)nn1,-12.1% [at 11.4 µM],
Nc1nc(-c2ccccc2)c(-c2ccccc2)c(-c2nc(N)nc(-c3ccccc3)c2-c2ccccc2)n1,-3.1% [at 11.4 µM],
O=C1Nc2ccc(F)cc2C12Nc1ccccc1-c1nnc(SCc3ccccc3F)nc1O2 (stereo not drawn),,2 µM (active)
CCOC(=O)Oc1c(OC)cc(C(=O)O[C@H]2C[C@H]3CN4CCc5c([nH]c6cc(OC)ccc56)[C@@H]4C[C@H]3[C@@H](C(=O)OC)[C@@H]2OC)cc1OC,-2.83% [at 25.6 µM],
COc1ccc2[nH]cc(CCNc3ncnc4ccc(-c5ccc6c(c5)OCO6)cc34)c2c1,,0.126 µM (active)
CC1(C)CC(=O)C2=C(C1)Oc1nc3ccccc3cc1C2C(C#N)C#N (stereo not drawn),,3.55 µM (active)
CN(C)c1ccc(-c2nc(NCCN3CCOCC3)c3ccccc3n2)cc1,10.3% [at 2.29 µM],
